Inconclusive results are not listed. Active and inactive are the calls of the source. How the source made its calls, unless noted: active means hit-call score of the fitted dose curve at least 0.9, where 1 is the maximum; inactive means score below 0.9.

Outcome and AC50 data for 4 compounds are collected here from PubChem BioAssay (EPA / NIEHS).

Assay [1] deals with Transcriptional activator Myb (Homo sapiens) (UniProt P10242). The assay can be described thus: ATG_Myb_CIS: Attagene CIS-FACTORIAL HepG2 Assay for human Myeloblastosis (Myb) Proto-Oncogene Transcription Factor (AID 2282986). To be noted: HepG2 Attagene CIS-FACTORIAL Myb reporter transcription; actives raise or lower the signal. The essentials:
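Transiently transfected HepG2 cells, treated 24 h. Reporter mRNA quantified by RT-PCR/capillary electrophoresis; bidirectional fit relative to DMSO.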

In assay [2] the target is Nuclear respiratory factor 1 (Homo sapiens) (UniProt Q16656). The assay can be described thus: ATG_NRF1_CIS: Attagene CIS-FACTORIAL HepG2 Assay for human Nuclear Respiratory Factor 1 (NRF1) Orphan Gene (AID 2282987). To be noted: HepG2 NRF1 cis-element reporter, Attagene multiplex; actives raise or lower the signal. Put shortly:
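Cells (HepG2, transient MRTU transfection) are exposed to compound for 24 h, then RNA isolated and reporter mRNA amplified and fluorescently labelled. Fragments are separated by capillary electrophoresis; signal change is fitted bidirectionally relative to DMSO.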

A short description of assay [3]: ATG_NFI_CIS: Attagene CIS-FACTORIAL HepG2 Assay for human Nuclear Factor I (NFI) (AID 2282989). Conditions: HepG2 cis-regulatory reporter, NFI response element transcription; actives raise or lower the signal. Put shortly:
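Cells: human liver HepG2, transiently transfected with promoter-regulated reporter transcription units. Exposure 24 h. Detection: fluorescent RT-PCR products separated by capillary electrophoresis, normalised to DMSO negative control.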

The target in assay [4] is Myc proto-oncogene protein (Homo sapiens) (UniProt P01106). In words: ATG_Myc_CIS: Attagene CIS-FACTORIAL HepG2 Assay for human Myelocytomatosis (Myc) Proto-Oncogene Transcription Factor (AID 2282990). To be noted: HepG2, Attagene cis-reporter transcription factor activity; actives raise or lower the signal. The essentials:
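Multiplexed cis-reporter transcription in HepG2 cells after 24 h chemical treatment. Reporter mRNA measured by RT-PCR and capillary electrophoresis fluorescence; activity fitted bidirectionally against DMSO control.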

The nature of assay [5]: ATG_NRF2_ARE_CIS: Attagene CIS-FACTORIAL HepG2 Assay for human Nuclear Factor Erythroid 2 Related Factor 2 (NFR2) response to Antioxidant Response Elements (ARE) (AID 2282992). Conditions: HepG2 Attagene ARE/NRF2 reporter, transcription factor activity; actives raise or lower the signal. The essentials:
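Readout: reporter mRNA quantified by RT-PCR plus FAM-labelled primer extension, HpaI digestion and capillary electrophoresis, 24 h after dosing transfected HepG2 cells. Gain or loss of signal is fitted bidirectionally against DMSO baseline.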

A short description of assay [6]: ATG_Oct_MLP_CIS: Attagene CIS-FACTORIAL HepG2 Assay for human Octamer-Binding Transcription Factor (Oct) (AID 2282993). To be noted: HepG2 Attagene cis-factorial Oct reporter, mRNA; actives raise or lower the signal. Put shortly: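 HepG2, transient MRTU transfection, cis promoter elements; 24 h dosing; RT-PCR/CE fluorescence read-out of reporter mRNA; fit both directions vs DMSO.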

Assay [7] deals with Cellular tumor antigen p53 (Homo sapiens) (UniProt P04637). The assay can be described thus: ATG_p53_CIS: Attagene CIS-FACTORIAL HepG2 Assay for human p53 Transcription Factor (AID 2282994). To be noted: HepG2 p53 cis-element reporter, Attagene mRNA; actives raise or lower the signal. Put shortly:
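Read-out: reporter mRNA by RT-PCR plus capillary electrophoresis with fluorescence detection. Human HepG2 liver cells carried transfected multi-reporter cis-element constructs, dosed 24 h. Gain or loss of signal fitted bidirectionally against DMSO control.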

Assay [8] in a line: BSK_3C_TissueFactor: BioMAP Diversity Plus: 3C Assay for Tissue Factor Biomarker Activity (AID 2282997). To be noted: BioMAP 3C HUVEC, tissue factor biomarker readout; actives raise or lower the signal. Put shortly: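 After a 24 h chemical exposure of primary human umbilical vein endothelial cells, Tissue Factor levels were quantified by ELISA.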
Assay [9] can be described thus: BSK_3C_uPAR: BioMAP Diversity Plus: 3C Assay for Urokinase-type plasminogen activator receptor (uPAR) Biomarker Activity (AID 2282998). Conditions: BioMAP 3C HUVEC, uPAR biomarker ELISA; actives raise or lower the signal. The essentials: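 A multiplexed primary-cell system built on human umbilical vein endothelium was used, with chemical present for 24 h before reading. Cell-surface uPAR was detected by ELISA; signal change in either direction counted against DMSO.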
(In an ELISA, binding on a coated surface is turned into a signal by an enzyme label.)

The nature of assay [10]: BSK_3C_VCAM1: BioMAP Diversity Plus: 3C Assay for Vascular cell adhesion molecule 1 (VCAM1) Biomarker Activity (AID 2282999). To be noted: BioMAP 3C HUVEC, VCAM1 ELISA, cytokine-stimulated; actives raise or lower the signal. The essentials: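 Vascular primary endothelium (human umbilical vein) was exposed to chemicals and assayed 24 h later. VCAM-1 levels came from ELISA, with DMSO serving as baseline for bidirectional fitting.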

Assay [11] in a line: BSK_4H_Eotaxin3: BioMAP Diversity Plus: 4H Assay for Eotaxin 3 Biomarker Activity (AID 2283000).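 On Outcome: CCL26 protein level quantified by ELISA in parallel with SRB cytotoxicity check.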 To be noted: primary human endothelial cells (HUVEC); actives raise or lower the signal. Put shortly:
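Chemicals were added to human umbilical vein endothelium cultures, and Eotaxin-3 was quantified by ELISA at 24 h. Values were derived by bidirectional fitting with DMSO serving as negative control and activity baseline.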

The target in assay [12] is human Peroxisome Proliferator-activated Receptor alpha (PPARa), PPARA (gene 5465) (UniProt Q07869). In words: ATG_PPARa_TRANS: Attagene TRANS-FACTORIAL HepG2 Assay for human Peroxisome Proliferator-activated Receptor alpha (PPARa) (AID 2283001; active means hit-call score of the fitted dose curve at least 0.9, where 1 is the maximum). The essentials:
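Exposure: 24 h, transiently transfected HepG2 cells. Endpoint: GAL4-UAS reporter mRNA, RT-PCR with capillary electrophoresis fluorescence. Baseline: DMSO; increases fitted.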

Read-out in assay [13]: Intercellular Adhesion Molecule 1 (ICAM1), ICAM1 (gene 3383)
The assay can be described thus: BSK_3C_ICAM1: BioMAP Diversity Plus: 3C Assay for Intercellular Adhesion Molecule 1 (ICAM1) Biomarker Activity (AID 2283003). To be noted: primary human endothelial cells (HUVEC); actives raise or lower the signal. Put shortly: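 ELISA read-out of ICAM-1; HUVEC (primary human), 3C system, 24 h post-dosing; bidirectional fit vs DMSO baseline.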

A short description of assay [14]: BSK_3C_Proliferation: Cell Proliferation Assessment in the BioMAP Diversity Plus: 3C Assay (AID 2283006).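 On AC50: potency may reflect either rise or fall in cell number versus DMSO.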 Conditions: primary human endothelial cells (HUVEC). The essentials: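 HUVEC, sub-confluent; 48 h chemical exposure; 10% TCA fix, 0.1% SRB stain, A560 total protein. Gain or loss of signal fitted both directions vs DMSO control.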
In assay [15] the target is Peroxisome proliferator-activated receptor gamma (Homo sapiens) (UniProt P37231). The assay can be described thus: ATG_PPARg_TRANS: Attagene TRANS-FACTORIAL HepG2 Assay for human Peroxisome Proliferator-activated Receptor-gamma (PPARg) (AID 2283007; active means hit-call score of the fitted dose curve at least 0.9, where 1 is the maximum). Put shortly:
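Gain-of-signal endpoint relative to DMSO, derived from reporter mRNA levels quantified by RT-PCR and capillary electrophoresis. Cells were HepG2 transiently expressing a chimeric NR-Gal4 construct with GAL4-UAS reporters, exposed to chemicals for 24 h.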

Assay [16] deals with Nuclear receptor subfamily 1 group I member 2 (Homo sapiens) (UniProt O75469). The assay can be described thus: ATG_PXR_TRANS: Attagene TRANS-FACTORIAL HepG2 Assay for human Pregnane X Receptor (PXR) (AID 2283008; active means hit-call score of the fitted dose curve at least 0.9, where 1 is the maximum). Put shortly:
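Trans-factorial format: exogenous NR-Gal4 fusion activity, not endogenous factor, in transfected human HepG2 liver cells. After 24 h dosing, RNA isolated, reverse-transcribed, amplified and resolved by capillary electrophoresis; induction scored versus DMSO.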

Assay [17] is described as follows: ATG_NF_kB_CIS: Attagene CIS-FACTORIAL HepG2 Assay for human Nuclear Factor Kappa B (NF-kB) (AID 2282991). To be noted: HepG2 Attagene cis-factorial NF-kB reporter mRNA; actives raise or lower the signal. Put shortly:
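Measures mRNA induction of an NF-kB-responsive cis-element reporter in HepG2 cells transfected with multiple reporter units, sampled 24 h post-dosing; quantified by fluorescence after RT-PCR and capillary electrophoresis, fitted for activation or inhibition against DMSO.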

Assay [18] concerns the target human Retinoic Acid Receptor beta (RARb), RARB (gene 5915) (UniProt P10826). In words: ATG_RARb_TRANS: Attagene TRANS-FACTORIAL HepG2 Assay for human Retinoic Acid Receptor beta (AID 2283004; active means hit-call score of the fitted dose curve at least 0.9, where 1 is the maximum). The essentials:
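Transient transfection of HepG2 with multiple reporter units → chemical dosing, 24 h → total RNA isolation → RT with oligo(dT) → reporter-specific PCR, 6-FAM primer extension, HpaI digest → capillary electrophoresis. Positive direction vs DMSO control.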

Assay [19] concerns the target human Peroxisome Proliferator-activated Receptor delta (PPARd), PPARD (gene 5467) (UniProt Q03181). The assay can be described thus: ATG_PPARd_TRANS: Attagene TRANS-FACTORIAL HepG2 Assay for human Peroxisome Proliferator-activated Receptor delta (PPARd) (AID 2283002; active means hit-call score of the fitted dose curve at least 0.9, where 1 is the maximum). Put shortly: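 Multiplexed trans-activation format: HepG2 liver cells expressing exogenous NR-Gal4 chimeras and GAL4-UAS reporters were exposed for 24 h. Reporter mRNA was detected by RT-PCR with capillary electrophoresis fluorescence; activity fitted as gain of signal relative to DMSO.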

For assay [20], the target named is Retinoic acid receptor alpha (Homo sapiens) (UniProt P10276). In words: ATG_RARa_TRANS: Attagene TRANS-FACTORIAL HepG2 Assay for human Retinoic Acid Receptor alpha (RARa) (AID 2283005; active means hit-call score of the fitted dose curve at least 0.9, where 1 is the maximum). Put shortly:
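HepG2 cells transiently transfected with multiple reporter units expressing chimeric RARα-GAL4 fusion, with GAL4-UAS-driven reporters. After 24 h compound exposure, reporter mRNA induction quantified by RT-PCR and capillary electrophoresis with fluorescent labeling; gain-of-signal fitted relative to DMSO control.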

Transcriptional activator Myb (Homo sapiens), sequence (P10242 whole entry, looked up): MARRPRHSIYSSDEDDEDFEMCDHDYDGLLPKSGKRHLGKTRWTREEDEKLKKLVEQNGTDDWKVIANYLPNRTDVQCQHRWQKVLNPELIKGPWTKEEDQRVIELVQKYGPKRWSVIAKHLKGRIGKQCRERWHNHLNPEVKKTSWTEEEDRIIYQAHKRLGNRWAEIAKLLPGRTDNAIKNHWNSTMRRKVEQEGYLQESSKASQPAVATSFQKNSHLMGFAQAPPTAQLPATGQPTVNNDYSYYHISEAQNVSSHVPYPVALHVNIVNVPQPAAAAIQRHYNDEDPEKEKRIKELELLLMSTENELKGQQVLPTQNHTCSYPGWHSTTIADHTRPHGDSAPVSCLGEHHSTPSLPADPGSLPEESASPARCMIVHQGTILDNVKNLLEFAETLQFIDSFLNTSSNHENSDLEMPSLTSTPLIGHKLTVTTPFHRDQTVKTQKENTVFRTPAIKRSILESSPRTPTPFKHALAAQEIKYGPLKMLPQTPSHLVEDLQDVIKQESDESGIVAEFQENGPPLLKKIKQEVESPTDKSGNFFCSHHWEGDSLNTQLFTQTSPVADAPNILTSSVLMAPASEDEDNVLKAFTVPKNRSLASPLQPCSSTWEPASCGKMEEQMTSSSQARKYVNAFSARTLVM
Nuclear receptor subfamily 1 group I member 2 (Homo sapiens), sequence (O75469 whole entry, looked up, the tested form may be a part): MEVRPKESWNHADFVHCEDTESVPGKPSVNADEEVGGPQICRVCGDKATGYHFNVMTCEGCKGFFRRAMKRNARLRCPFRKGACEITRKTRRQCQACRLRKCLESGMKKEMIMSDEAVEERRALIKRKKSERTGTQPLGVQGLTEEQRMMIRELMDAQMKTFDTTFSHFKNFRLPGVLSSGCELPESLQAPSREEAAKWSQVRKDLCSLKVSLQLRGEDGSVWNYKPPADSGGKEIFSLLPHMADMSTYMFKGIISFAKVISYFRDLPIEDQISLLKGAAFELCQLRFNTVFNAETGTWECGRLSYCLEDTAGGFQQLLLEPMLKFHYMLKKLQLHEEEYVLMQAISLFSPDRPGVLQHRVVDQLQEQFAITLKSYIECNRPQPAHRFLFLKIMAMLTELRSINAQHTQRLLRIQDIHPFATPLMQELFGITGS
Myc proto-oncogene protein (Homo sapiens), sequence (P01106 whole entry, looked up): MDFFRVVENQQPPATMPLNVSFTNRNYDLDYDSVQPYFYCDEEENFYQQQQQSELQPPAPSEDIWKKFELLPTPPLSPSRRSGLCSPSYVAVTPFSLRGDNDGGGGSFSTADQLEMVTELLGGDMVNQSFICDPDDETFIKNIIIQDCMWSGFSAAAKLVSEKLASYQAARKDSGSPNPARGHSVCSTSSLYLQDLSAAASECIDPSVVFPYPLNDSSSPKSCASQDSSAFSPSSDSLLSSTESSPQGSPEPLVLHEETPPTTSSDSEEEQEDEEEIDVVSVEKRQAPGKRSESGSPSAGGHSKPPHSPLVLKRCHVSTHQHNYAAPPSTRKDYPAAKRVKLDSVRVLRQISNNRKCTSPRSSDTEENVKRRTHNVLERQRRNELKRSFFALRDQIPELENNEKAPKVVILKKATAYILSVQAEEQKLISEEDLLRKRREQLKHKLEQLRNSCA
Nuclear respiratory factor 1 (Homo sapiens), sequence (Q16656 whole entry, looked up, the tested form may be a part): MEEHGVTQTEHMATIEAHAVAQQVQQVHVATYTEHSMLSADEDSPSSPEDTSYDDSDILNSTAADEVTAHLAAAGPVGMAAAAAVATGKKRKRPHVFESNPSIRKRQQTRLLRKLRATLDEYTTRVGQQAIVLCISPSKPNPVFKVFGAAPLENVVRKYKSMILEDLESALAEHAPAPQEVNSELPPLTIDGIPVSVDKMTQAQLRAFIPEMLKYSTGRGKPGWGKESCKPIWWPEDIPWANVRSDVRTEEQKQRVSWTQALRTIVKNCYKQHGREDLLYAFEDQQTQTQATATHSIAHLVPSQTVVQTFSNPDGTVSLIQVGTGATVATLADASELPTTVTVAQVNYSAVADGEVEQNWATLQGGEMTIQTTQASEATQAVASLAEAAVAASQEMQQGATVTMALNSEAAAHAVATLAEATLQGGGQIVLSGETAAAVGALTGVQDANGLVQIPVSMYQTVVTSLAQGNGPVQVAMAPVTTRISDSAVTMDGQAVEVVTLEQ
Peroxisome proliferator-activated receptor gamma (Homo sapiens), sequence (P37231 whole entry, looked up, the tested form may be a part): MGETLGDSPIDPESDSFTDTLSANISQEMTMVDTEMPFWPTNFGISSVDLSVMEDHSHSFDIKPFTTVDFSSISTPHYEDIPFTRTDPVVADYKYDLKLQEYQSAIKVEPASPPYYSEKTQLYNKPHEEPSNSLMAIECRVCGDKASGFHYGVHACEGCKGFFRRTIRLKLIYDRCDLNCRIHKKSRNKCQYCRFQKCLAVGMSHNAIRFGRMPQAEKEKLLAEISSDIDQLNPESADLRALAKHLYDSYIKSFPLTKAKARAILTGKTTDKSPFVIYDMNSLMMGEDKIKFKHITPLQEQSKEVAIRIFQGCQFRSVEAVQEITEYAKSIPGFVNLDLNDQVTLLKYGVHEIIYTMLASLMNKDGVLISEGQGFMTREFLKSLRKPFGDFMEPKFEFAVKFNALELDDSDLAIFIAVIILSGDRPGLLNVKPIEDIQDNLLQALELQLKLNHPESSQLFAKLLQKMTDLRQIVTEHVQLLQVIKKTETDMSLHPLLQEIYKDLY
human Retinoic Acid Receptor beta (RARb), RARB (gene 5915), sequence (P10826 whole entry, looked up): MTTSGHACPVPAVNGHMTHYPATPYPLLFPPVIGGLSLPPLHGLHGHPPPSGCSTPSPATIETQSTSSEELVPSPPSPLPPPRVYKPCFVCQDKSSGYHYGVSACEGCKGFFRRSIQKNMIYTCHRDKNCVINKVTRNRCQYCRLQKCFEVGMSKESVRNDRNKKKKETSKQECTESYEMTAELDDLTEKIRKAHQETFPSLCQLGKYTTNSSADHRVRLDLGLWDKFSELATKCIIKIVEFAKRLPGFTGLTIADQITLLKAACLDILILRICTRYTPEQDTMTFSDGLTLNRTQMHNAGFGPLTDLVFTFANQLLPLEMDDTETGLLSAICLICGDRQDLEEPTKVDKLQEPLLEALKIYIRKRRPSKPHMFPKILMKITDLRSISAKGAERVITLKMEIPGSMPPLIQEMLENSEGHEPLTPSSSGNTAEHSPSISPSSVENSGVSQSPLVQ
human Peroxisome Proliferator-activated Receptor alpha (PPARa), PPARA (gene 5465), sequence (Q07869 whole entry, looked up, the tested form may be a part): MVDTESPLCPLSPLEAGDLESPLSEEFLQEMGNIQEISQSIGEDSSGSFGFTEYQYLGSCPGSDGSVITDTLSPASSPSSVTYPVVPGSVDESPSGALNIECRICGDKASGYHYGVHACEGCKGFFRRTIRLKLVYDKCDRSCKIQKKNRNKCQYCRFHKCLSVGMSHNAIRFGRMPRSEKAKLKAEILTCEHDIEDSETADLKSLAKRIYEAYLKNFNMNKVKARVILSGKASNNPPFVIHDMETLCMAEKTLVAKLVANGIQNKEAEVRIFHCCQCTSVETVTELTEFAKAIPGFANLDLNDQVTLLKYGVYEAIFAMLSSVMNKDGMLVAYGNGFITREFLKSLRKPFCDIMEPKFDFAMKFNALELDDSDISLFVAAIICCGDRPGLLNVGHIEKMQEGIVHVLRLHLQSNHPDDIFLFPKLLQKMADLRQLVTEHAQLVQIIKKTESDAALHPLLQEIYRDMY
Retinoic acid receptor alpha (Homo sapiens), sequence (P10276 whole entry, looked up, the tested form may be a part): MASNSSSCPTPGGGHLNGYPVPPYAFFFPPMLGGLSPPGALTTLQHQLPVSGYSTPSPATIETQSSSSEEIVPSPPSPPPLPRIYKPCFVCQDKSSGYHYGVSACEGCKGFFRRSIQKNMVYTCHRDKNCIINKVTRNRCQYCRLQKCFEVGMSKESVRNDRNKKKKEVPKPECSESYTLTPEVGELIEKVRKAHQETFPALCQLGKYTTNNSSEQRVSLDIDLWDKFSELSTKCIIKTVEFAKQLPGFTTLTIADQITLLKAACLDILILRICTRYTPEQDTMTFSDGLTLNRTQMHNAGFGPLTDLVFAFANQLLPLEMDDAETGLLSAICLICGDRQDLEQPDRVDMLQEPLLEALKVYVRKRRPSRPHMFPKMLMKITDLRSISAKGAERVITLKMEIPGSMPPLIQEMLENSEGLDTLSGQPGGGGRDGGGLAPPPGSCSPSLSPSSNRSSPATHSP
Cellular tumor antigen p53 (Homo sapiens), sequence (P04637 whole entry, looked up): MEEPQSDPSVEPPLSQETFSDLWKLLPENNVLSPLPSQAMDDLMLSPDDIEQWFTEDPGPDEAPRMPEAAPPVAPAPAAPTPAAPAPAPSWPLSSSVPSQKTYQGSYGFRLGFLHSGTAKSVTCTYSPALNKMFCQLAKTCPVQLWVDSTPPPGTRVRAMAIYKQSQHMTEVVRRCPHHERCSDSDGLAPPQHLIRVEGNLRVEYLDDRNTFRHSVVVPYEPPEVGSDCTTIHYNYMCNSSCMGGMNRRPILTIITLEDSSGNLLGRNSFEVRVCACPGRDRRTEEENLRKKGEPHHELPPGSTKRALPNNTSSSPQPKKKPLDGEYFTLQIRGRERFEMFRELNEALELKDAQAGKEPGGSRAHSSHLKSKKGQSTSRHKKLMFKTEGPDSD
human Peroxisome Proliferator-activated Receptor delta (PPARd), PPARD (gene 5467), sequence (Q03181 whole entry, looked up, the tested form may be a part): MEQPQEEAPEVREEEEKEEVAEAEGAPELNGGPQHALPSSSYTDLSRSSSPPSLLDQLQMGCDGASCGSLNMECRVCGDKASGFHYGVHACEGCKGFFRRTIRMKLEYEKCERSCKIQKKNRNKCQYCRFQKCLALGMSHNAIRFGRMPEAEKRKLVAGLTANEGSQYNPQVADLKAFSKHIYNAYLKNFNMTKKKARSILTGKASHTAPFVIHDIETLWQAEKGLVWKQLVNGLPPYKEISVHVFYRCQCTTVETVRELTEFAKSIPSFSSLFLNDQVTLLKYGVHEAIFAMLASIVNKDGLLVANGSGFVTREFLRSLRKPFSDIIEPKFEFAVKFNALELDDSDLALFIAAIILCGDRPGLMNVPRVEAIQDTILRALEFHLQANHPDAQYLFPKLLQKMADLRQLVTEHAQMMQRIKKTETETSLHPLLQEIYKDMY

`c1ccc2c(c1)sc1ccccc12`: the compound was classed as inactive in assay [1], in [2], in assay [3], in [4], in assay [5] and in assay [6]. Besides, the outcome in [7], in assay [8], in assay [9], in assay [10], in assay [11] and in [12] was inactive. Besides, the outcome in assay [13], in assay [14], in [15] and in [16] was inactive.
For `CCCCC(CC)COP(=O)(Oc1ccccc1)Oc1ccccc1` (configuration not stated), the AC50 (as a rule, the midpoint of the concentration-response curve, whichever way the signal moves) in assay [1] is 143 µM (active); in assay [2] it was 173 µM (active); in assay [3] it was 158 µM (active); in assay [4] it was 143 µM (active); in [17], 159 µM (active); in assay [5] it was 12.2 µM (active). The AC50 is 87.1 µM (active) in assay [6]; 9.63 µM (active) in [8]; 12.1 µM (active) in assay [9]; 20 µM (active) in assay [10]; 20 µM (active) in assay [11]; 7.38 µM (active) in [14]. Further, the AC50 in [15] was 5.22 µM (active); in assay [16], 0.296 µM (active). Also, the outcome in [13] and in [18] was inactive.
For the compound `CCOC(=O)c1ccccc1N`, the call in assay [1], in assay [2], in assay [3], in assay [4], in [5] and in assay [6] was inactive. Further, the compound was called inactive in [12] and in assay [15].
For `Cc1c([N+](=O)[O-])cc2c(c1[N+](=O)[O-])C(C)(C)CC2(C)C`, the compound was classed as inactive in assay [1], in [2], in assay [3], in assay [5], in assay [6] and in [10]. Besides, the result in assay [19], in [13], in assay [18], in assay [20] and in assay [15] was inactive. Also, the AC50 in [4] was 3.03 µM (active); in assay [8] it was 3.62 µM (active); in assay [9], 0.87 µM (active); in assay [11] it was 2.15 µM (active); in assay [14], 2.4 µM (active); in [16], 0.862 µM (active).
